Source: PubChem BioAssay
RGS12 GoLoco inh = qHTS Assay for Inhibitors of RGS12 GoLoco Motif Activity (Red Fluorophore) | Guanine nucleotide-binding protein G(i) subunit alpha-1 (Homo sapiens), P63096 | Gai1:RGS12 GoLoco peptide FP, rhodamine, 10 min | Potency, µM (series often up to 61.6 µM), without a hit: at the highest dose activity, negative = inhibition, actives largely listed as inhibitors | actives 0.44% (n = 230,000) | AID 880, 2007; active = well fitted inhibition curve with a large enough effect, not every such curve was filed as active; inactive = no such curve, though single readings can be large or run the other way; also: % is scaled to controls: 0 for no effect and ±100 for the full control effect; nearly all actives have a fitted effect of over 30% in size
Tb PFK inh-1 = qHTS Assay to Find Inhibitors of T. brucei phosphofructokinase. ATP-dependent 6-phosphofructokinase (Trypanosoma brucei brucei), O15648. T. brucei PFK, ADP-Glo luminescence. actives 0.17% (n = 330,000). Potency, µM (highest dose often 57.5 µM), without a hit: top-dose activity, negative = inhibition, usual class: inhibitors;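 also: 0% = uninhibited 1x PFK enzyme wells and -100% = no-enzyme wells; nearly all actives have a fitted effect of over 60% in size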
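Activity is normalized to no-enzyme wells (full inhibition) and 1.25 nM enzyme wells (no inhibition). Reaction: 0.5 mM F6P, 0.1 mM ATP, 45 min RT, ADP-Glo luminescence; concentration-response curves fitted and classed by quality.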
NPSR antagonist = qHTS Assay for Antagonists of the Neuropeptide S Receptor: cAMP Signal Transduction | actives 1% (n = 220,000) | CHO-NPSR cells, cAMP TR-FRET, antagonist mode | AID 1461, 2008 | Potency, µM (titrated, usually from 38.3 µM), for the others: at the highest dose activity change, negative = inhibition, hits mostly inhibitors; also: % is scaled to controls: 0 for no effect and ±100 for the full control effect; nearly all actives have a fitted effect of over 50% in size
IMPase Li cell = qHTS Assay for Identifying the Cell-Membrane Permeable IMPase Inhibitors: Potentiation with Lithium; Potency, µM (series often up to 59.4 µM), without a hit: top-dose activity, negative = IMPase inhibition, hits mostly inhibitors; actives 0.35% (n = 210,000); CHO-M1 cells, IP1 TR-FRET (IP-One), carbachol + lithium; AID 1457, 2008;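 also: IP1 builds up when IMPase is blocked and the TR-FRET signal falls; plate controls were basal vehicle for no effect and high inhibitor control for full effect; nearly all actives have a fitted effect of over 50% in size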
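Steps: plate 2000 CHO-M1 cells per well and culture 16–30 h; add compound and lithium; incubate 30 min, 37C; add d2-IP1 tracer and Eu cryptate anti-IP1 antibody in lysis buffer; read after 10 min at room temperature.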
MBNL1 CUG block = qHTS Assay for Inhibitors of MBNL1-poly(CUG) RNA binding | Muscleblind-like protein 1 (Homo sapiens), Q9NR56 | TR-FRET MBNL1-His/biotin-(CUG)12 binding, 665/545 ratio | Potency, µM (titrated, usually from 57.5 µM), for the others: at the top dose activity change, negative = inhibition, actives largely listed as inhibitors | actives 0.036% (n = 280,000) | AID 2675, 2010; active = well fitted inhibition curve with a large enough effect in the signal ratio, with a control signal flat, not every such curve was filed as active; inconclusive = small, poorly fitted or top-dose-only effect, or effect the other way, or a change in a side signal; inactive = no such curve, though single readings can be large or run the other way; the % refers to the signal ratio; also: % is scaled to controls: 0 for no effect and ±100 for the full control effect
Target sequence (Q9NR56 whole entry, looked up): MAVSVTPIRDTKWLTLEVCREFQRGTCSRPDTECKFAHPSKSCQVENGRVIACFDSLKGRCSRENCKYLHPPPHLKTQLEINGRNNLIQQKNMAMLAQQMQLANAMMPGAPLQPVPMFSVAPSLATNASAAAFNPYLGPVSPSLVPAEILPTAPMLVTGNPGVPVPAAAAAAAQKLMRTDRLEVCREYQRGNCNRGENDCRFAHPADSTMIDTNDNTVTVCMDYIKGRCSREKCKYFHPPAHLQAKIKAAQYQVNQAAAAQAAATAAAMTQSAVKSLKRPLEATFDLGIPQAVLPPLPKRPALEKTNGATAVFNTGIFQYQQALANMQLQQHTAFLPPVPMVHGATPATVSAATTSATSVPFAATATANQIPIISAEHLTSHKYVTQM
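MBNL1-His + Biotin-(CUG)12, cpd titration 92 nM–58 uM; Tb anti-His Ab 0.055 ng/ul, SA-XL665 5 nM (final); 60 min RT; ratiometric 665/545 nm, Ex 340 nm; normalized to buffer and full-complex controls.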
Tb PFK KinaseGlo = Tb PFK orthogonal confirmatory assay using ATP depletion (Kinase-Glo Plus) as an alternative measure of Tb PFK activity: Hit Validation | Potency, µM (series often up to 57.5 µM), inactives show at the top dose inhibition | shares compounds with Tb PFK inh-1 | actives 47% (n = 1,100) | Tb PFK enzyme, ATP depletion, Kinase-Glo Plus luminescence; calls by dose curve; also: nearly all actives have a fitted effect of over 60% in size
Tb PFK inh-2 = Inhibitors of T. brucei phosphofructokinase: Hit Validation; actives 41% (n = 1,100); shares compounds with Tb PFK inh-1; AID 504637, 2011; purified T. brucei PFK, ADP-Glo luminescence, 45 min; Potency, µM (highest dose often 57.5 µM), inactives show top-dose activity change, negative = inhibition, usual class: inhibitors;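 also: plate controls were full PFK enzyme control for no effect and no enzyme control for full effect; nearly all actives have a fitted effect of over 60% in size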
* hit, by the source's call; ? = inconclusive; . = no result shown; [ ] = another dose, or the depositor's remark. This is one part of a sample in which hits are shown more often than they occur. Unless noted, calls follow the shape of the dose curve; as a rule, active = well fitted curve in the direction sought with a large enough effect; inconclusive = small, poorly fitted or top-dose-only effect, or another doubt; inactive = no such curve, though single readings can be large; an effect the other way counts as inactive or inconclusive. Potency is read from the fitted curve at half-maximal effect.

SMILES	RGS12 GoLoco inh	Tb PFK inh-1	NPSR antagonist	IMPase Li cell	MBNL1 CUG block	Tb PFK KinaseGlo	Tb PFK inh-2
Nc1ncccc1OCc1ccc(Cl)c(Cl)c1	346%	13µM*	29%	.	-12%	5.4µM*	17µM*
COc1cccc(N2CC(C(=O)Nc3ccc(F)cc3)CC2=O)c1 (centres undefined)	.	19µM*	.	.	12%	6%	-5%
CCCCC/C=C\C/C=C\C/C=C\CCCCC(=O)NCCO	3%	.	.	3%	.	.	.
CN1CCc2cccc3c2C1Cc1ccc(O)c(O)c1-3 (centres undefined)	19%	4.3µM*	-12%[46.1 µM]	19%	-2%	19µM*	17µM*
COc1cc2c(cc1O)[C@H]1Cc3ccc(OC)c(O)c3CN1CC2	-7%[21.6 µM]	.	.	10%	.	1%	-1%
Cl/C=C/CCl	5%	.	.	5%	.	.	.
C#CC(CC)(CC)NC(=O)Nc1ccc(OCC)cc1	2%	-1%	6%	5%	-1%	.	.
NC(=S)c1cn(C2OC(CO)C(O)C2O)c2ncnc(N)c12 (centres undefined)	-2%	?	-8%	.	-8%	?	-14%
O=S(=O)(O)c1cc(OS(=O)(=O)c2ccccc2)cc2ccccc12	.	24µM*	.	.	?	?	?
Nc1ccc([N+](=O)[O-])cc1[N+](=O)[O-]	6%	.	.	5%	.	.	.
COc1ccc(OCC(=O)Nc2ccc(Cl)cc2C(=O)c2ccccc2)cc1	8%	-5%	-23%[46.1 µM]	18%[38.3 µM]	16%	.	.
NCCc1cc(O)c(O)cc1O	25µM*	.	.	42%	.	.	.
CCN1CCN(C(=S)c2ccc(Br)cc2)CC1	3%	?	-2%[46.1 µM]	-8%[38.3 µM]	-8%	11µM*	27µM*
CCCCCn1cc(C(=O)C(=O)N2CCOCC2)c2ccccc21	.	-6%	.	.	2%	.	.
C=C1C(O)C2OC3(CCC(/C=C/C(C)C4CC(C)=CC5(OC(CC(C)(O)C(=O)O)CCC5O)O4)O3)CCC2OC1C(O)CC(C)C1OC2(CCCCO2)CCC1C (centres undefined)	1%[0.551 µM]	.	.	10%	.	.	.
COc1ccc(C(=O)CSc2nnc(CNc3ccc(F)cc3)o2)cc1	-1%	17µM*	4%	-6%	12%	12µM*	24µM*
Cc1nc(NS(=O)(=O)c2cccc([N+](=O)[O-])c2)sc1C(C)(C)C	.	0%	.	.	?	.	.
COc1ccc(N2C(=O)/C(=C/c3cccs3)NC2=S)cc1	-14%	15µM*	-24%	16%	?	6µM*	6µM*
Cc1cccc(C)c1NC(=O)CN(C)CC(=O)Nc1ccc(C#N)c(Cl)c1	0%	-1%	-18%[46.1 µM]	9%[38.3 µM]	-7%	.	.
NC[C@@H](O)CSP(=O)(O)O	-3%[14.2 µM]	.	.	1%	.	.	.
COc1ccc(N2C(=O)CS(=O)C(c3ccccc3)C2=O)cc1 (centres undefined)	-14%	?	-27%	3%	-12%	?	-19%
COc1ccc2nc(NC(=O)c3ccccc3O)sc2c1	.	?	.	.	15%	-30%	?
O=[N+]([O-])c1ccccc1CCl	2%	-1%	.	-13%	.	.	.
C=CCN1C(=O)NC(=O)/C(=C\c2ccc(-c3ccccc3[N+](=O)[O-])o2)C1=O	19%	24%	-44%	19%	?	.	.
COc1ccc(NC(=O)N2CCC3(CC2)CCN(C(=O)Oc2ccccc2)CC3)cc1	-16%	.	.	9%	.	.	.
SMILES	RGS12 GoLoco inh	Tb PFK inh-1	NPSR antagonist	IMPase Li cell	MBNL1 CUG block	Tb PFK KinaseGlo	Tb PFK inh-2
Cc1ccc(C2(c3ccc(C)c(O)c3C)CCN(C)CC2)c(C)c1O	0%[14.2 µM]	.	.	0%	.	.	.
CC(C)C#N	8%	.	.	20%	.	.	.
N#CC(Cl)Cl	-5%	.	.	7%	.	.	.
O=C(COC(=O)/C=C/c1ccco1)Nc1ncc(C(F)(F)F)cc1Cl	11%	17µM*	-5%[46.1 µM]	-2%	15%	11µM*	13µM*
O=C1CCC(C(=O)Nc2cccc(S(=O)(=O)Nc3ccccc3F)c2)=NN1	.	?	.	.	.	3.4µM*	9.5µM*
O=C(O)C(Cl)(Cl)Br	0%	.	.	-10%	.	.	.
CC1CC[C@@]2(OC1)O[C@@H]1[C@@H](O)[C@H]3C4CC[C@H]5C[C@@H](O[C@@H]6O[C@H](CO)[C@H](O[C@@H]7O[C@H](CO)[C@@H](O)[C@H](O[C@@H]8OC[C@@H](O)[C@H](O)[C@H]8O)[C@H]7O[C@@H]7O[C@H](CO)[C@@H](O)[C@H](O[C@@H]8O[C@H](CO)[C@@H](O)[C@H](O)[C@H]8O)[C@H]7O)[C@H](O)[C@H]6O)[C@H](O)C[C@]5(C)C4CC[C@]3(C)[C@H]1[C@@H]2C (some centres undefined)	8%	.	.	28%	.	.	.
O=C1c2ccccc2C(=O)N1/N=C/c1ccc(O)c(O)c1O	-21%	19µM*	0%	.	?	11µM*	27µM*
